# From PubChem BioAssay (NCATS)
# Inconclusive results are not listed. Unmarked numbers belong to inactive results. Calls come from the whole dose curve; as a rule, active = well fitted activation curve with a large enough effect; inconclusive = small, poorly fitted or top-dose-only effect; inactive = flat fitted curve, though single readings scatter.
# Assay: Cellular Toxicity (caspase-3) H-4-II-E (AID 663);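 note: cells exposed to compound for 16 hr before readout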
# Settings: H-4-II-E rat hepatoma, scaled: DMSO 0%, 100 µM tamoxifen 100%; at 92.2 µM (top of the series)
# Text: NIH Chemical Genomics Center [NCGC]
# NIH Molecular Libraries Screening Centers Network [MLSCN]
# National Institutes of Environmental Health Sciences [NIEHS]
# National Toxicology Program [NTP]
# We have developed a 1536-well cell-based assay for quantitative high throughput screening (qHTS) against a number of cell lines to determine in vitro caspase 3/7 of small molecules. This particular assay uses the H-4-II-E cell line which is derived from rat hepatoma.
# NCGC Assay Protocol Summary:
# The Caspase-Glo 3/7 assay (Promega) is a homogeneous method to measure caspase-3 and caspase-7 activities in cultured cells. The quantitation of caspase 3/7 activity is based on the cleavage of a peptide-aminoluciferin substrate. After caspase cleaves the substrate the free aminoluciferin is liberated and serves as the substrate of luciferase, which generates the light. The luminescent signal is proportional to amount of caspase 3/7 activity present.
# Using the Caspase-Glo 3/7 assay, the amount of caspase 3/7 activity was measured in the H-4-II-E cell line with complete culture medium following compound treatment for 16 hours. The assay was performed in opaque white 1536-well plates. In the screen, tamoxifen and doxorubicin were used as positive controls. Library compounds were measured for their ability to cause the activation of caspase 3/7 in the cell line, as reflected by an increase in luminescence signal, in a concentration-dependent manner. Data were normalized to the controls for basal activity (DMSO only) and 100% stimulation (100 uM tamoxifen). AC50 values were determined from concentration-response data modeled with the standard Hill equation.
# qHTS protocol for caspase 3/7 assay in H-4-II-E cells
# [Step] [Parameter] [Value] [Description]
# 1. Reagent; 5 uL; 1500 H-4-II-E cells/well
# 2. Time; 5 hr; 37 °C incubation
# 4. Controls; 23 nL; Tamoxifen 0.23 uM to 100 uM & Doxorubicin 7.0 pM to 100 uM
# 5. Time; 16 hr; 37 °C incubation
# 6. Reagent; 5 uL; Caspase-Glo 3/7 reagent
# 7. Time; 20 min; Room Temperature
# 8. Detection; Luminescence; Viewlux plate reader
# Keywords: caspase 3/7, apoptosis, H-4-II-E cell line, luminescence, NTPHTS, NTPHTS_NCGC, NIEHS, EPA, DSSTox, MLSMR, MLSCN, NIH Roadmap, qHTS, NCGC
row,Structure (SMILES),caspase-3 activation [%]
1,ICCc1ccccc1,0.877
2,O=C(O)CCSSCCC(=O)O,-0.00623
3,CC=C(Cl)Cl,0.108
4,Nc1ccccc1S(=O)(=O)O,-0.112
5,CC(C)(O)C(=O)O,-0.178
6,CC(C)=CCC/C(C)=C/C=O,0.873
7,O=[N+]([O-])c1ccccc1CCO,1.12
8,CC(C)=C1CCC(C)CC1=O (stereo not given),-0.0437
9,CCOC(C)(C)C,-0.707
10,Nc1c(Cl)cc(Cl)cc1Cl,2.86
11,CNc1ccccc1,0.262
12,C=C(C)C1CC=C(C)C(OC(C)=O)C1 (stereo not given),2.65
13,CCOC(=O)OCC,-0.0213
14,CC(=O)c1ccccn1,1.68
15,CCc1ccccc1O,-0.213
16,Nc1ccc([N+](=O)[O-])c(N)c1,-0.185
17,Cc1ccc2c(c1[N+](=O)[O-])C(=O)c1ccccc1C2=O,-1.7
18,C=C(C)C(=O)OCC(C)C,0.664
19,O=Cc1ccc(C(=O)O)cc1,-0.315
20,O=[N+]([O-])c1ccc(CCO)cc1,0.267

row,Structure (SMILES),caspase-3 activation [%]
1,CC/C(C)=N/O,-0.877
2,Cc1cccc(C)c1,0.714
3,CCCC(Cl)CCCC(Cl)CCC(Cl)CCC(Cl)CCC(Cl)CCCC(Cl)CCC (stereo not given),0.272
4,C=Cc1ccccc1C=C,0.884
5,O=[N+]([O-])c1ccc(NCCO)c(OCCO)c1,0.77
6,Nc1cc(Cl)c([N+](=O)[O-])cc1O,1.74
7,CC(C)Cc1nccs1,0.155
8,COc1cccc2sc(N)nc12,0.718
9,Cc1ccc(N(C)C)cc1,-1.01
10,NC=O,0.414
11,Cc1ccc(Cl)cc1N,-0.363
12,O=C(O)c1ccccc1Cl,0.73
13,CCCCCCCCC,0.863
14,C/C=C(/C)C#N,0.589
15,S=C([S-])NCCNC(=S)[S-].[Zn+2],-1.93
16,Cc1cccc(C)c1O,-0.375
17,CCC(C)(C)C(=O)O,1.75
18,Cc1cc(C)cc([N+](=O)[O-])c1,0.227
19,O=Nc1ccc(NO)cc1,1.96
20,CC(C)(C)OC=O,0.183
